# From PubChem
# NLRP3 yeast inh: NALP3 inflammasome inhibitors in reconstituted yeast, primary screen, luminescence, uHTS; 330,000 compounds, 0.39% hits; Yeast reconstituted NLRP3/ASC/caspase-1, beta-gal luminescence, 24 h; inhibition, % at 10 µM;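 active means inhibition of 50% or more; inactive means inhibition below 50%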;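 further: plate controls were induced DMSO wells for no effect and uninduced yeast grown without galactose for full effect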
# TIM10 inh: growth inhibitors of isogenic TIM10 control yeast, primary screen, counter-screen for tim10-1 yeast inhibitor project, luminescence, uHTS; S. cerevisiae TIM10 strain growth, BacTiter-Glo luminescence, 24 h; inhibition, % at 10 µM; 330,000 compounds, 1.4% hits;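 active means inhibition of 40% or more at the single tested concentration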;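 further: wild-type TIM10 isogenic control strain grown at permissive 25 °C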
# tim23-1 inh: growth inhibitors of tim23-1 mutant yeast, primary screen, luminescence, uHTS. S. cerevisiae tim23-1 growth, BacTiter-Glo luminescence, 24 h. 330,000 compounds, 1.3% hits. inhibition, % at 20 µM;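 active means growth inhibition of the mutant yeast at or above 50%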;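 further: temperature-sensitive mutant grown at 25 °C; plate controls were DMSO-treated mutant yeast for no effect and medium wells lacking yeast for full effect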
# tim10-1 inh: growth inhibitors of tim10-1 mutant yeast, primary screen, luminescence, uHTS; S. cerevisiae tim10-1 ts strain growth, BacTiter-Glo, 24 h; inhibition, % at 20 µM; 330,000 compounds, 2.2% hits;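 active means inhibition of at least 40%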;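 further: mutant grown at 25 °C; 0% = DMSO wells with yeast and 100% = wells holding no yeast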
# PfHsp90 set2: growth inhibition of PfHsp90-expressing yeast, primary screen, antimalarial PfHsp90 inhibitor project, S. cerevisiae, BacTiter-Glo luminescence, single point, set 2; AID 504621, 2011; BacTiter-Glo ATP, 48 h; yeast lacking PDR1 and PDR3 efflux regulators; 310,000 compounds, 0.32% hits; inhibition, % at 9.4 µM;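 active means every replicate shows inhibition above about 80%, whatever the replicate mean, limit read from the data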;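 further: 0% = DMSO neutral controls and 100% = 20 µM radicicol positive controls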
# NALP1 inh: NALP1 inflammasome inhibitors in reconstituted yeast, colorimetric, S. cerevisiae, triplicate retest; S. cerevisiae NALP1/ASC/caspase-1 growth, X-gal OD620, 72 h; inhibition, % at 10 µM; 280,000 compounds, 0.61% hits; in the data active means inhibition mostly above about 24%, no sharp cut-off; inactive means mostly below about 32%
# tim23-1 confirm: tim23-1 mutant yeast growth inhibitors, confirmation, luminescence, single concentration; inhibition, % at 20 µM; shares compounds with tim23-1 inh; 4,400 compounds, 83% hits; S. cerevisiae tim23-1 growth, BacTiter-Glo luminescence, 24 h;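 active means inhibition above about 39% in either of two replicate wells at 20 µM, limit read from the data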;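 further: temperature-sensitive tim23-1 mutant grown at 25 °C; 0% = DMSO wells with yeast and 100% = medium wells without yeast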
# Starred values were filed as active, the others as inactive; · = no result shown; ! = not active in a repeat. Sampled rows, rich in hits. Any-hit rate of the full collection: about 4.2%.
SMILES,NLRP3 yeast inh,TIM10 inh,tim23-1 inh,tim10-1 inh,PfHsp90 set2,NALP1 inh,tim23-1 confirm
Cc1ccc2c(COC(=O)CNC(=O)c3ccco3)cc(=O)oc2c1C,1,-26,17,15,0,·,·
CCn1c(Cn2nnc(-c3ccccc3)n2)nnc1SCc1ccc(Cl)c(Cl)c1,25,28,53*,33,29,·,45*
Cc1ccc(NC(=O)C2CCN(C(=O)[C@@H]3Cc4ccccc4CN3)CC2)cc1,11,2,-31,-1,-10,31,·
CN(c1ccccc1)S(=O)(=O)c1ccc(NC(=O)CC(=O)c2ccccc2)cc1,·,·,·,·,-13,·,·
CN(CC(=O)Nc1ccccc1Br)C(=O)CNC(=O)c1ccc(Oc2ccccc2)cc1,7,9,14,21,11,4,·
CN1CCN(C(c2ccc(C(F)(F)F)cc2)c2ccc3cccnc3c2O)CC1 (stereo not given),19,10,49,36,·,-14,·
CCCc1ccc(S(=O)(=O)N/N=C(/C)c2ccc3c(c2)OCO3)cc1,20,14,53*,35,-17,1,48*
O=C(Cc1c(F)cccc1Cl)NNC(=O)c1ccncc1,-5,5,-7,-2,·,·,·
COc1ccc(C2CC(O)(c3ccccc3)Oc3cc(OC)cc(OC)c32)cc1 (stereo not given),15,11,8,22,-18,·,·
CCN(CC)c1ccc(C(=O)N/N=C/c2ccccc2OC(F)F)cc1,27,22,56*,27,-5,1,66*
COc1cccc(NC(=O)c2ccco2)c1,28,18,34,6,3,-1,·
CCOC(=O)Cc1csc(N/N=C\c2cccc(Br)c2)n1,-2,28,13,23,-64,17,·
O=C(Nc1cccc(NC(=O)c2ccc(-c3cccc(Br)c3)o2)c1)c1ccco1,17,19,60*,-47,16,4,43*
c1ccc(-n2nc3c(ccc4cnnc43)[nH]2)cc1,14,21,53*,24,-17,4,50*
Nc1nnc(-c2cccc(F)c2)s1,14,1,-4,-8,7,6,·
O=C(c1cc2c(s1)-c1ccccc1OC2)N1CCc2ccccc2C1,8,14,38,24,-24,30,·
Cc1cc(N2C(=O)C3CCC(c4ccccc4)CC3C2=O)no1 (stereo not given),10,-6,2,12,28,7,·
c1cnc2c(c1)ccc1cccnc12,9,6,59*!,11,125*!,54*!,44*
COc1cccc(C(=O)Nc2cccc(-c3ccccc3)c2)c1,28,25,55*,32,-13,2,49*
COc1cc(OC)cc(C(=O)Nc2ccc(Nc3ccccc3)cc2)c1,28,23,72*,-10,3,18,59*
Cc1ccc(C)c2sc(NC(=O)c3nc4ccccc4s3)nc12,4,-15,11,0,1,13,·
Cc1csc2nc(O)c(C(=O)NC3CCCCC3C)c(=O)n12 (stereo not given),-6,23,67*,30,·,·,44*
Fc1ccccc1-c1nc(NCc2ccccc2)c2ccccc2n1,11,6,50*,35,·,-3,38
Cc1cccn2c(CN3CCCC(c4ccccc4)C3)c(C(=O)N3CCOCC3)nc12 (stereo not given),3,11,7,7,-14,-5,·
COc1ccccc1N1CCN(S(=O)(=O)c2cc(Br)cnc2N)CC1,12,15,15,11,-21,18,·
SMILES,NLRP3 yeast inh,TIM10 inh,tim23-1 inh,tim10-1 inh,PfHsp90 set2,NALP1 inh,tim23-1 confirm
COC(=O)C1=C(C(=O)OC)C(c2cc(Cl)ccc2O)c2sc(=O)[nH]c2S1 (stereo not given),6,33,62*,34,-21,5,58*
Cc1nc2scc(C)n2c(=O)c1S(=O)(=O)Nc1ccc(OC(F)(F)F)cc1,22,7,60*,10,13,4,64*
CCCCNC(=O)C(C1CCCCC1)N(CCN(C)C)C(=O)CCCN1C(=O)NC(c2ccc(-c3ccccc3)cc2)C(C(=O)OCc2ccccc2)=C1C (stereo not given),·,5,51*,29,·,·,31
COc1ccc(/C=C2\SC(N)=NC2=O)cc1,20,4,15,10,19,13,·
CCC(C)(C)C1CCc2[nH]nc(C(=O)NCC3CC3)c2C1 (stereo not given),9,35,56*,40,20,·,64*
CC(C)(C)c1ccc(OCC(=O)NCc2ccco2)c(Br)c1,27,34,56*,34,-24,28,62*
Cn1c(N)c(C(=O)COC(=O)CSc2ccc(Cl)cc2)c(=O)n(C)c1=O,-8,12,10,23,·,18,·
CCC1CCCCN1S(=O)(=O)c1ccc(C(=O)Nc2nnc(C3CC3)o2)cc1 (stereo not given),-5,28,29,40,-11,13,·
CCCCCC(=O)NNC1CC(=O)N(c2ccccc2)C1=O (stereo not given),-1,6,5,-9,·,6,·
Oc1c(Cl)cc(Cl)cc1CNc1nccs1,21,9,51*,-19,-6,9,52*
CC1Cc2ccccc2N1C(=O)C1CC(=O)N(c2ccccc2)C1 (stereo not given),23,-1,17,3,-32,-2,·
S=C(NCc1ccccn1)Nc1ccc(Cl)c(Cl)c1,35,27,56*,33,·,23,46*
O=C(Nc1ccc(Nc2ccccc2)cc1)c1ccccc1,47,6,56*,-38,·,·,60*
Cc1ccc(C(=O)NNc2ncnc3c2cnn3C)cc1,0,10,10,0,5,-21,·
Cc1cccc(C)c1OCC(=O)NC1CC1,2,-1,-5,-7,-9,-17,·
COc1ccccc1NC(=O)c1ccc(NC(=O)C2CC2C)cc1 (stereo not given),6,34,52*,31,-9,·,48*
COc1ccc(CNC(=O)CN(C(=O)c2csnn2)c2cccc(C(C)=O)c2)cc1,2,6,0,-14,2,5,·
Cc1ccc(S(=O)(=O)N2CCC(C(=O)N/N=C/c3ccncc3)CC2)cc1,18,19,15,5,-13,0,·
CCOc1ccc(S(=O)(=O)N2CCCC(C(=O)Nc3ccccc3)C2)cc1 (stereo not given),3,14,5,6,17,2,·
CC(C)Oc1cccc(C(=O)NC(=S)Nc2ccccc2)c1,4,26,51*,17,-13,27,36
O=C(N/C(=C\c1ccco1)C(=O)N1CCCC1)c1cccs1,7,11,52*,9,·,24,3
O=C1NN=C(c2ccc(Br)cc2)CC1c1ccc(Cl)cc1 (stereo not given),2,18,60*,29,-70,12,72*
